Screens deposited in PubChem by Broad Institute.
The sample as a whole holds a higher share of hits than the screen did.
Tg IFNy HTS: T. gondii growth inhibition with IFN-gamma, primary screen, cell-based; Toxoplasma gondii growth in IFN-gamma-treated host cells; stronger effect = lower value; activity change, negative = inhibition, % (concentration not given with the values); 3.8% of 69,000 active; AID 1259416, 2018; in the data active = activity change below about -70%, passing the limit was not always enough;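 also: host cells are HeLa cells infected with Toxoplasma gondii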
* = called active by the depositor; ! = not active in a repeat.

Screening COc1ccc(-c2cc(=O)c3ccc(O)cc3o2)cc1 returned Tg IFNy HTS -8.
Screening O=C(Cn1c(=O)cc(-c2nc(C3CC3)no2)c2ccccc21)NCCC1=CCCCC1 returned Tg IFNy HTS -84*.
For COc1cc(C(=O)NCc2ccc(-c3nn(C)cc3-c3ccncc3)cc2)nc(OC)n1 the results were Tg IFNy HTS -102*.
For CCNC(=O)c1sc2cc(C)ccc2c1Cl the results were Tg IFNy HTS 79.
Cc1oc(-c2ccc(OC(C)C)cc2)nc1CN(c1ccccc1)S(=O)(=O)c1cccs1 was read as Tg IFNy HTS -33.
CC(C)c1ccc(CN2CCC(CNC(=O)C3(N)CCC3)C2)cc1 (centres undefined) was read as Tg IFNy HTS -8.
For CC(C)=Cc1nc(C2(c3ccc(F)cc3)CCOC2)no1 (centres undefined) the results were Tg IFNy HTS -1.
`O=C1Nc2ccccc2NC12CCN(c1ncnc3[nH]ccc13)CC2` gave Tg IFNy HTS -59.
O=C(Nc1ccc(-c2nc(-c3ccccc3)co2)cc1)Nc1cc(F)ccc1F was read as Tg IFNy HTS 47.
Screening COc1ccc2c(c1)OCC(Cc1ccc(OC)c(OC(C)=O)c1)C2=O (centres undefined) returned Tg IFNy HTS -84*.
Cc1ccc(F)c(NC(=O)CCC(=O)NCCN(C)S(C)(=O)=O)c1 was read as Tg IFNy HTS -7.
Screening Cc1oc(-c2ccc(C(=O)NC3CCCCCC3)cc2)nc1CN1CCc2ccccc21 returned Tg IFNy HTS -93*.
`OC[C@H]1O[C@@H](n2cnc3c(NC4CCCC4)nc(Cl)nc32)[C@H](O)[C@@H]1O` gave Tg IFNy HTS -70.
Screening O=C1NC(=O)C(Cc2ccccc2F)(C2CCNCC2)N1 (centres undefined) returned Tg IFNy HTS -3.
For Cc1cc(=O)[nH]c(NCCNCC(=O)Nc2ccc(Cl)c(C)c2)n1 the results were Tg IFNy HTS 46.
`Cc1c(C)n(C(=O)CN2CCC(O)(Cn3cnc4ccccc43)CC2)c2ccccc12` gave Tg IFNy HTS 37.
`CCOC(=O)c1c(NCc2ccc(C)o2)c2cc(F)ccc2[nH]c1=O` gave Tg IFNy HTS 19.
`C(=C\c1cccc(N2CCNCC2)n1)/c1ccccc1` gave Tg IFNy HTS -78*.
`C[C@@H]1CCCCO[C@H](CN(C)C(=O)Nc2ccc(C(F)(F)F)cc2)[C@H](C)CN([C@H](C)CO)C(=O)c2cc(NS(=O)(=O)c3cn(C)cn3)ccc2O1` gave Tg IFNy HTS -83*.
Clc1ccc(CO/N=C(\Cn2ccnc2)c2ccc(Cl)cc2Cl)c(Cl)c1 was read as Tg IFNy HTS -83*!.
`Cc1cccc(Nc2nc(C(=O)NCCc3cccs3)nc3ccccc23)c1` gave Tg IFNy HTS -57.
`CCc1ccc(NC(=O)c2nc(Nc3ccc(C)cc3)c3ccccc3n2)cc1` gave Tg IFNy HTS 79.
For CCCCCC(=O)O[C@]1(C(C)=O)CCC2C3CCC4=CC(=O)CC[C@]4(C)C3CC[C@@]21C (some centres undefined) the results were Tg IFNy HTS -81*.
For CCCSCCCNc1nc(-c2nnc(-c3ccc(OC)cc3)o2)nc2ccccc12 the results were Tg IFNy HTS 57.
Screening Cc1ccc(S(=O)(=O)Nc2ccc(-c3nc4ccccc4[nH]3)cc2)cc1 returned Tg IFNy HTS -81*.
`Cc1cc(C)cc(C(=O)N2CCc3c(CNc4ncccn4)nn(C)c3C2)c1` gave Tg IFNy HTS 13.
For COc1cc(C(=O)Nc2ccc(-c3nc(-c4ccc(C)cc4)co3)cc2)cc(OC)c1OC the results were Tg IFNy HTS 16.
`CCOc1ccc(NC(=O)CN2C(=O)CCc3cc(S(=O)(=O)N4CCC(C)CC4)ccc32)cc1` gave Tg IFNy HTS -26.
Screening Cc1ccc(NC(=O)c2c(O)c3cccnc3[nH]c2=O)cc1 returned Tg IFNy HTS 59.
For CCN(CC)C(=O)CN1CCC(Cc2cc(NC3CCCC3)nc(C)n2)CC1 the results were Tg IFNy HTS -17.
O=C(CN1CCN(c2ccccc2F)CC1)NCCC1=CCCCC1 was read as Tg IFNy HTS 1.
O=C(O)c1ccc2cc(-c3ccc(O)c(C45CC6CC(CC(C6)C4)C5)c3)ccc2c1 was read as Tg IFNy HTS -74*.
Screening CCOc1ccc(NC(=O)Cn2ncc3c(N(CC)CC)ncnc32)cc1 returned Tg IFNy HTS 75.
`Cc1ccc(C(=O)Nc2ccc(-c3nc(Cn4cc(C)cn4)c(C)o3)cc2)cc1` gave Tg IFNy HTS 62.
`N#CCNC(=O)c1ccc(-c2ccnc(Nc3ccc(N4CCOCC4)cc3)n2)cc1` gave Tg IFNy HTS -80*.
`COc1ccc(OC)c(CNc2nc(-c3nnc(-c4cccc(Cl)c4)o3)nc3ccccc23)c1` gave Tg IFNy HTS -103*.
`O=C(N/N=C\c1cc([N+](=O)[O-])ccc1N1CCOCC1)c1ccccn1` gave Tg IFNy HTS 3.
Cc1cccc(-n2cc(-c3ccnc(NC(C)Cc4ccncc4)n3)cn2)c1 (centres undefined) was read as Tg IFNy HTS -51.
For CCC(=O)O[C@]1(C(=O)CO)CC[C@H]2[C@@H]3CCC4=CC(=O)CC[C@]4(C)[C@H]3CC[C@@]21C the results were Tg IFNy HTS 1.
Cc1cc2nnc(-c3ccc(C(F)(F)F)cc3)n2[nH]1 was read as Tg IFNy HTS 64.
For Fc1cccc(CC2CN(Cc3cccs3)CCO2)c1 (centres undefined) the results were Tg IFNy HTS -42.
`CC(=O)N1CCCC2(CCN(Cc3c(F)ccc(C)c3Cl)C2)C1` (centres undefined) gave Tg IFNy HTS 3.
Screening COc1cc(OC)cc(-c2nnc(NC(=O)c3cc(C)nc4c3c(C)nn4C)s2)c1 returned Tg IFNy HTS -1.
`Cc1ccc(NC(=O)c2snc3c(=O)[nH]cnc23)cc1` gave Tg IFNy HTS -111*.
`CCOC(=O)COc1nc2ccc(Cl)cc2c(-c2ccccc2)c1C(C)=O` gave Tg IFNy HTS -23.
Screening Cc1ccc(C(=O)NCCc2csc(-c3ccc(Cl)cc3)n2)cc1 returned Tg IFNy HTS -60.
`CCc1c(C(=O)NC(C)c2ncnn2CC)csc1C` (centres undefined) gave Tg IFNy HTS 2.
O=C(NC(=S)N1CCOCC1)c1ccccc1 was read as Tg IFNy HTS 24.
`Cc1ccc(-c2nnc(-c3nc(NC(C)c4ccccc4)c4ccccc4n3)o2)cc1` (centres undefined) gave Tg IFNy HTS -63.
COc1ccc(-c2cc(=S)sc(N)c2C#N)cc1OC was read as Tg IFNy HTS 65.
Screening COc1cc(C(=O)N2CCc3c([nH]c4ccccc34)C2c2ccc(C)cc2)cc(OC)c1OC (centres undefined) returned Tg IFNy HTS 265.
O=c1c2ccccc2oc2ccccc12 was read as Tg IFNy HTS 15.
